SMILES strings stand for the structures. The panel holds about 83,000 compounds, 20% with a hit somewhere; the sample as a whole holds those more often.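 Percent growth is the endpoint: 0 to 100 indicates growth inhibition (40 means 60% inhibition), 0 means no net growth, and negative values indicate cell death.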 Calls of active or inactive are those of the source. Rule for the calls: active = growth percent below 10; inactive = the rest.

One assay concerns NCI-H460 lung. Briefly: NCI-60 one-dose screen, 48 h (100 = growth as untreated, 0 = no growth, -100 = all killed). Conditions: 10 µM unless noted.
In the case of `Cc1ccc(Cl)cc1NC(=O)c1cc2ccccc2cc1O`, the growth was -22.5% (active).

As for `COc1ccc(NC(=O)CSc2nc(C)c(C(C)=O)n2-c2ccc([N+](=O)[O-])cc2)cc1`, the growth is 103% (inactive).

Turning to `O=C(NC(Cc1nnc2n(Cc3ccccc3)c(=O)c3c4c(sc3n12)CCCC4)c1ccc(Cl)cc1)c1ccccc1` (stereo unspecified), the growth was 101% (inactive).

`COc1cc(C2CC(=O)Nc3c2c(C)nn3-c2nc3ccccc3[nH]2)c(OC)c(OC)c1OC` (stereo unspecified): the growth was 39% (inactive).

On to `Cn1c(-c2c(N)n(Cc3ccc(C(F)(F)F)cc3)c3nc(C#N)c(C#N)nc23)nc2ccccc21`, for which the growth is 4.01% (active).

As for `N#Cc1c(-c2ccccc2)cc(-c2ccc(Nc3nc(Nc4ccc(F)cc4)nc(Nc4ccc(F)cc4)n3)cc2)nc1N`, the growth is 104% (inactive).

With `Cc1c(O)cc(-c2cnc(N/N=C\c3ccc(Cl)cc3)s2)c(O)c1C`, the growth is 100% (inactive).

Consider `COc1ccc2c(c1)O/C(=C\c1cccc(OCC(=O)Nc3nc4ccccc4s3)c1)C2=O`, for which the growth is 110% (inactive).

On to `Cn1c2c(c3ccc(Cl)c(Cl)c31)C(C#N)C1(CCNCC1)NC2=O` (stereo unspecified), for which the growth was 18.3% (inactive).

For the compound `COc1ccc(C2=NN(C(=O)c3cc(OC)c(OC)c(OC)c3)C(c3ccc(Cl)cc3)C2)cc1OC` (stereo unspecified), the growth was 14.3% (inactive).

As for `CCN(CC)CCN1CC(O)=C(c2nc(-c3ccc(Cl)cc3)cs2)C1=N`, the growth was 8.48% (active).

On to `C=C(C)[C@@H]1CC=C2c3sc(-c4ccc(C)cc4)nc3C[C@@H](C)[C@]2(C)C1`, for which the growth was 114% (inactive).

In the case of `COC(=O)c1c2c(c[n+]([O-])c1C)C(=O)C=CC2=O`, the growth is 98.4% (inactive).

For `COc1ccc(NC(=O)CSc2nnc(-c3cc(-c4ccccc4)nc4ccccc34)n2-c2ccccc2)cc1`, the growth is 102% (inactive).

For the compound `COc1cc(C2CC(=O)Nc3c2c(C)nn3-c2nc3ccccc3[nH]2)cc2c1OCC(=O)N2` (stereo unspecified), the growth is 67.1% (inactive).

For `Cc1cc(Cl)nc(NCc2cc(Nc3ccnc4cc(Cl)ccc34)ccc2F)n1`, the growth was 34.8% (inactive).

With `COc1ccc2c(c1)[nH]c(=O)c1c3cccnc3cn21`, the growth was 1.71% (active).

With `Cc1ccc(Cc2cnc(NC(=O)c3ccc4noc(-c5ccccc5)c4c3)s2)cc1`, the growth is 84.3% (inactive).

Consider `CC1=CN2C(=O)C3C4=C(CCCC4)SC3N=C2CN1c1c(C)cccc1C` (stereo unspecified), for which the growth was 76.6% (inactive).

As for `Cc1ccc2[nH]c(=O)c3c(c2c1)OC(N)=C(C#N)C31c2cc(Br)ccc2-c2ccc(Br)cc21`, the growth is 40.5% (inactive).

For `CS(=O)(=O)c1ccc(Nc2nc(N[C@H]3CCCC[C@H]3N)nc3cc[nH]c(=O)c23)cc1`, the growth is 12.4% (inactive).

As for `O=C(NCCCNc1cc(-c2cn(-c3ccccc3)nc2-c2cccc(O)c2)ccn1)c1cccc(O)c1`, the growth is 69.6% (inactive).

`COc1ccc(C(=O)COc2ccc(/C=C3\Oc4ccccc4C3=O)cc2)cc1`: the growth was 102% (inactive).

As to `Cc1ccc(C2SCC(=O)N2Cc2ccccc2)cc1` (stereo unspecified), the growth was 115% (inactive).

As for `Cc1cccc(Cc2cnc(NC(=O)/C=C/c3ccco3)s2)c1`, the growth was 3.34% (active).

With `CN(C)CCNc1nc2ccccc2c2c1c1c(n2Cc2ccccc2)-c2ccccc2C1=O`, the growth is -98.6% (active).

Turning to `Cc1occc1-c1n[nH]c(=S)n1N1C(=O)CSC1=S`, the growth was 104% (inactive).

On to `Cc1cccc(NC(=O)CSc2nc3ccccc3[nH]2)c1`, for which the growth is 105% (inactive).

As for `Cc1ccccc1NC(=O)N/C(N)=N/c1nc(C)c(C)s1`, the growth is 10.5% (inactive).

In the case of `NNC(=O)c1nc(N)n(-c2ccc(S(N)(=O)=O)cc2)n1`, the growth was 105% (inactive).

In the case of `COc1cc(CCC[P+](c2ccccc2)(c2ccccc2)c2ccccc2)cc2c1OCO2`, the growth was 37.9% (inactive).

Turning to `O=C1/C(=C2/C=Nc3ccccc32)N(O)c2ccccc21`, the growth is 91.4% (inactive).

As to `COc1ccccc1N1C(=O)/C(=C/C2=Cc3ccccc3OC2)SC1=S`, the growth is 102% (inactive).

With `C=CCn1c(C)nc2cc(Nc3nc(Cl)nc4ccccc34)ccc21`, the growth is 99.2% (inactive).

Turning to `COc1cc(/C=C/C(=O)c2c(C)nc3ccccc3c2C)ccc1OCCCN1CCN(C(=O)c2ccco2)CC1`, the growth is 98.2% (inactive).

Turning to `Cn1cc(-c2csc(-c3ccccc3)n2)c2cccnc21`, the growth is -56.2% [100 µM] (active).

Turning to `N=C(N)c1ccc(-c2ccc(-c3cncc4ccccc34)s2)s1`, the growth was -78.6% (active).

For `CC(C)CC(NC(=O)CN(Cc1ccccc1)S(C)(=O)=O)C(=O)O` (stereo unspecified), the growth is 98.7% (inactive).

Another assay relates to HOP-92 NSCLC. The assay is described as above. Conditions: 10 µM unless noted.
Take `Cc1ccc(Cl)cc1NC(=O)c1cc2ccccc2cc1O`: the growth was -10.5% (active).

For `COc1ccc(NC(=O)CSc2nc(C)c(C(C)=O)n2-c2ccc([N+](=O)[O-])cc2)cc1`, the growth is 112% (inactive).

Regarding `O=C(NC(Cc1nnc2n(Cc3ccccc3)c(=O)c3c4c(sc3n12)CCCC4)c1ccc(Cl)cc1)c1ccccc1` (stereo unspecified), the growth is 76.8% (inactive).

In the case of `COc1cc(C2CC(=O)Nc3c2c(C)nn3-c2nc3ccccc3[nH]2)c(OC)c(OC)c1OC` (stereo unspecified), the growth is 75.7% (inactive).

Turning to `Cn1c(-c2c(N)n(Cc3ccc(C(F)(F)F)cc3)c3nc(C#N)c(C#N)nc23)nc2ccccc21`, the growth is -48% (active).

Regarding `N#Cc1c(-c2ccccc2)cc(-c2ccc(Nc3nc(Nc4ccc(F)cc4)nc(Nc4ccc(F)cc4)n3)cc2)nc1N`, the growth is 46.8% (inactive).

`Cc1c(O)cc(-c2cnc(N/N=C\c3ccc(Cl)cc3)s2)c(O)c1C`: the growth was 81.1% (inactive).

For `COc1ccc2c(c1)O/C(=C\c1cccc(OCC(=O)Nc3nc4ccccc4s3)c1)C2=O`, the growth was -24.5% (active).

For the compound `Cn1c2c(c3ccc(Cl)c(Cl)c31)C(C#N)C1(CCNCC1)NC2=O` (stereo unspecified), the growth was 21.9% (inactive).

Turning to `COc1ccc(C2=NN(C(=O)c3cc(OC)c(OC)c(OC)c3)C(c3ccc(Cl)cc3)C2)cc1OC` (stereo unspecified), the growth is 31.6% (inactive).

As to `CCN(CC)CCN1CC(O)=C(c2nc(-c3ccc(Cl)cc3)cs2)C1=N`, the growth is -44.3% (active).

`C=C(C)[C@@H]1CC=C2c3sc(-c4ccc(C)cc4)nc3C[C@@H](C)[C@]2(C)C1`: the growth was 103% (inactive).

In the case of `COC(=O)c1c2c(c[n+]([O-])c1C)C(=O)C=CC2=O`, the growth is 70.8% (inactive).

As for `COc1ccc(NC(=O)CSc2nnc(-c3cc(-c4ccccc4)nc4ccccc34)n2-c2ccccc2)cc1`, the growth was 87.3% (inactive).

With `COc1cc(C2CC(=O)Nc3c2c(C)nn3-c2nc3ccccc3[nH]2)cc2c1OCC(=O)N2` (stereo unspecified), the growth was 56.9% (inactive).

For the compound `Cc1cc(Cl)nc(NCc2cc(Nc3ccnc4cc(Cl)ccc34)ccc2F)n1`, the growth is 40.4% (inactive).

In the case of `COc1ccc2c(c1)[nH]c(=O)c1c3cccnc3cn21`, the growth was 73.5% (inactive).

For the compound `Cc1ccc(Cc2cnc(NC(=O)c3ccc4noc(-c5ccccc5)c4c3)s2)cc1`, the growth was 103% (inactive).

Regarding `CC1=CN2C(=O)C3C4=C(CCCC4)SC3N=C2CN1c1c(C)cccc1C` (stereo unspecified), the growth was 55.2% (inactive).

Regarding `Cc1ccc2[nH]c(=O)c3c(c2c1)OC(N)=C(C#N)C31c2cc(Br)ccc2-c2ccc(Br)cc21`, the growth is 42.7% (inactive).

Regarding `CS(=O)(=O)c1ccc(Nc2nc(N[C@H]3CCCC[C@H]3N)nc3cc[nH]c(=O)c23)cc1`, the growth is -8.34% (active).

`O=C(NCCCNc1cc(-c2cn(-c3ccccc3)nc2-c2cccc(O)c2)ccn1)c1cccc(O)c1`: the growth was 57.2% (inactive).

For `COc1ccc(C(=O)COc2ccc(/C=C3\Oc4ccccc4C3=O)cc2)cc1`, the growth was 75.8% (inactive).

Regarding `Cc1ccc(C2SCC(=O)N2Cc2ccccc2)cc1` (stereo unspecified), the growth was 81.7% (inactive).

`Cc1cccc(Cc2cnc(NC(=O)/C=C/c3ccco3)s2)c1`: the growth was 78% (inactive).

Consider `CN(C)CCNc1nc2ccccc2c2c1c1c(n2Cc2ccccc2)-c2ccccc2C1=O`, for which the growth was -78.7% (active).

Consider `Cc1occc1-c1n[nH]c(=S)n1N1C(=O)CSC1=S`, for which the growth was 103% (inactive).

With `Cc1cccc(NC(=O)CSc2nc3ccccc3[nH]2)c1`, the growth is 88.4% (inactive).

Turning to `Cc1ccccc1NC(=O)N/C(N)=N/c1nc(C)c(C)s1`, the growth was 73.6% (inactive).

Consider `NNC(=O)c1nc(N)n(-c2ccc(S(N)(=O)=O)cc2)n1`, for which the growth is 74.2% (inactive).

Take `COc1cc(CCC[P+](c2ccccc2)(c2ccccc2)c2ccccc2)cc2c1OCO2`: the growth was 25.3% (inactive).

`O=C1/C(=C2/C=Nc3ccccc32)N(O)c2ccccc21`: the growth was 124% (inactive).

Regarding `COc1ccccc1N1C(=O)/C(=C/C2=Cc3ccccc3OC2)SC1=S`, the growth is 97.7% (inactive).

For `C=CCn1c(C)nc2cc(Nc3nc(Cl)nc4ccccc34)ccc21`, the growth is 91.9% (inactive).

As for `COc1cc(/C=C/C(=O)c2c(C)nc3ccccc3c2C)ccc1OCCCN1CCN(C(=O)c2ccco2)CC1`, the growth is 70% (inactive).

Regarding `Cn1cc(-c2csc(-c3ccccc3)n2)c2cccnc21`, the growth is -53% [100 µM] (active).

`N=C(N)c1ccc(-c2ccc(-c3cncc4ccccc34)s2)s1`: the growth is -82.6% (active).

Turning to `CC(C)CC(NC(=O)CN(Cc1ccccc1)S(C)(=O)=O)C(=O)O` (stereo unspecified), the growth is -0.442% (active).

For the origin of these results see PubChem BioAssay (NCI).
